The panel holds about 83,000 compounds, 20% with a hit somewhere; the sample as a whole holds those more often.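 Activity criterion: percent growth below 10, measured after cells in 96-well plates were exposed to a single compound concentration for 48 hours.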 A number with no mark means an inactive call. Calls of active or inactive are those of the source.

Common to all, as to assay: NCI-60 one-dose screen, 48 h (100 = growth as untreated, 0 = no growth, -100 = all killed)
What all share (settings): 10 µM unless noted

In assay [1] the test system is DU-145 prostate.
Assay [2] has as its system K-562 leukemia.
The subject of assay [3] is MALME-3M melanoma.
For assay [4], the system named is MDA-MB-231 breast.
Assay [5] relates to RXF 393 renal.
Assay [6] concerns SF-268 CNS.
In assay [7] the test system is SF-295 CNS.
In assay [8] the test system is SF-539 CNS.
The subject of assay [9] is UACC-257 melanoma.
Assay [10] relates to M14 melanoma.

Take `O=Cc1ncc(-c2ccc(C(F)(F)F)cc2)c(NC2CCCCCC2)n1`: the growth was -92.9% [100 µM] (active) in assay [1]; -50.2% [100 µM] (active) in [2]; -92% [100 µM] (active) in assay [3]; -87.8% [100 µM] (active) in assay [4]; -80.2% [100 µM] (active) in assay [5]; -83.9% [100 µM] (active) in assay [6]. Also, the growth in assay [7] was -86.3% [100 µM] (active); in assay [8], -96.8% [100 µM] (active); in assay [9], -92% [100 µM] (active); in assay [10] it was -91.6% [100 µM] (active).

With `Cc1csc(C#Cc2cncc(O)c2)n1`, the growth in assay [1] was 116%; in assay [2] it was 127%; in [3] it was 96.7%; in assay [4], 107%; in [5], 69.9%; in [6] it was 131%. The growth in [7] is 121%; in assay [8], 108%; in assay [9] it was 98.5%; in assay [10] it was 111%.

As for `C[C@@H]1CN(c2nc3c(cc2F)c(=O)c(C(=O)O)cn3C(C)(C)C)C[C@H](C)N1`, the growth in [1] is 114%; in assay [2] it was 90.8%; in assay [3] it was 91.3%; in assay [4], 88.4%; in [5] it was -17.3% (active); in assay [6], 114%. Also, the growth in assay [7] is 96.5%; in assay [8], 107%; in assay [9], 91.2%; in assay [10] it was 98.8%.

As to `O=C(CNC(=O)c1cccc2ccccc12)Nc1ccccc1Oc1cccc(O)c1`, the growth in [1] is 17.1% [5 µM]; in assay [2], 9.03% [5 µM] (active); in assay [3], 63.6% [5 µM]; in assay [4], 48.9% [5 µM]; in assay [5], -19% [5 µM] (active); in assay [6], 49.9% [5 µM]. Further, the growth is 3.33% [5 µM] (active) in assay [7], -18.4% [5 µM] (active) in assay [8], 45% [5 µM] in assay [9] and -8.22% [5 µM] (active) in assay [10].

As to `COc1cc(C(=O)/C=C/c2cccc(Nc3ccnc4cc(Cl)ccc34)c2)cc(OC)c1OC`, the growth was -0.714% (active) in [1]; -6.81% (active) in assay [2]; 9.8% (active) in [3]; -5.45% (active) in assay [4]; -71.9% (active) in assay [5]; -16.6% (active) in assay [6]. Further, the growth is 3.06% (active) in [7], -46.1% (active) in assay [8], 30.6% in assay [9] and -11.6% (active) in [10].

Consider `CCC(C)C1NC(=O)C(CCNCS(=O)(=O)O)NC(=O)C(NC(=O)C(CCNCS(=O)(=O)O)NC(=O)C(NC(=O)C(CCNCS(=O)(=O)O)NC(=O)CCCCC(C)C)C(C)O)CCNC(=O)C(C(C)O)NC(=O)C(CCNCS(=O)(=O)O)NC(=O)C(CCNCS(=O)(=O)O)NC(=O)C(C(C)CC)NC1=O` (stereo not given), for which the growth in assay [1] is 117%; in assay [2], 20.2%; in assay [3] it was 48.9%; in assay [4], 51.9%; in [5] it was 47.4%; in assay [6] it was 72.9%. The growth in assay [7] is 86.6%; in [8], 27.3%; in assay [9], 84.3%; in assay [10] it was 34.7%.

Consider `O=C(C(=O)c1cc(Br)ccc1O)c1cc(Br)ccc1O`, for which the growth in assay [1] is 67.7%; in assay [2], 42.8%; in assay [3], 31.2%; in assay [4] it was 64.8%; in [5] it was 65.7%; in [6], 38.1%. Further, the growth in assay [7] was 67.9%; in assay [8], 53.2%; in assay [9] it was 43.1%; in [10] it was 66.9%.

`CC(=O)N1N=C(c2ccc(Nc3ccnc4cc(Cl)ccc34)cc2)CC1c1ccc(Cl)cc1` (stereo not given): the growth was 67.3% in [1]; 19.1% in [2]; 26.8% in [3]; 72.7% in [4]; 42.3% in assay [5]; 53.3% in assay [6]. Further, the growth in [7] is 15.4%; in assay [8], 86.4%; in assay [9], 61.7%; in assay [10] it was 47.6%.

As to `CCCCN=C(N)c1ccc(OCCSCCOc2ccc(C(N)=NCCCC)cc2)cc1`, the growth in assay [1] was 55.3%; in assay [2], 40.9%; in assay [3], 39.3%; in assay [4], 58.7%; in assay [5], 92.6%; in assay [6] it was 35.6%. Also, the growth in assay [7] was -36.4% (active); in assay [8], 55%; in assay [9], 39.9%; in assay [10], 81.6%.

On to `COc1cc(/C=C/c2cc(/C=C/c3ccc(O)c(OC)c3)n(C(=O)Cc3ccccc3)n2)ccc1O`, for which the growth is 17.3% in assay [1]; 1.69% (active) in assay [2]; -0.485% (active) in assay [3]; 15.2% in assay [4]; -42.6% (active) in [5]; 9.64% (active) in [6]. The growth in [7] was 8.28% (active); in [8], -23.1% (active); in [9] it was -5.67% (active); in assay [10], 0.243% (active).

Regarding `COc1ccc2c(c1)[n+](=O)c(/C=C/C(=O)c1cc(OC)c(OC)c(OC)c1)c(C)n2[O-]`, the growth in [1] is 17.5%; in [2] it was 2.27% (active); in assay [3], 86%; in assay [4] it was 84.1%; in [5], 38.5%; in assay [6], 69.4%. Moreover, the growth was 46.4% in assay [7], 70.2% in [8], 63.6% in [9] and 63.6% in assay [10].

On to `CC(C)CC1NC(=O)C(CCCN)NC(=O)C(C(C)C)NC(=O)C2CCCN2C(=O)C(Cc2ccccc2)NC(=O)C(CC(C)C)NC(=O)C(CCCN)NC(=O)C(C(C)C)NC(=O)C2CCCN2C(=O)C(Cc2ccccc2)NC1=O` (stereo not given), for which the growth was -52.5% (active) in assay [1]; -53.1% (active) in assay [2]; -76.3% (active) in [3]; -54.4% (active) in assay [4]; -65.7% (active) in assay [5]; -85.4% (active) in [6]. Moreover, the growth is -77.4% (active) in [7], -82.5% (active) in assay [8], -72.9% (active) in [9] and -63.8% (active) in assay [10].

As for `Cc1ccc(/C=C(/C#N)n2nnc3ncccc32)cc1`, the growth was -27.2% (active) in assay [1]; 5.03% (active) in [2]; 22.7% in assay [3]; -3.95% (active) in assay [4]; -28.4% (active) in assay [5]; 25.3% in [6]. Further, the growth in [7] is 27.8%; in [8], -53.8% (active); in assay [9], 31.1%; in assay [10] it was -4.85% (active).

The values are drawn from PubChem BioAssay (NCI).
